# Data taken from PubChem BioAssay (NCI).
# Compounds without any hit were thinned out: in the full panel of roughly 79,000, 15% have a hit. Active and inactive are the calls of the source. Cut-off read from the data, not from the text of the source: active = growth inhibition above about 70%; inactive = the rest.
# Assay: NCI Yeast Anticancer Drug Screen. Data for the rad14 strain (AID 159);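 note: 0% = growth of vehicle-treated control cultures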
# Conditions: S. cerevisiae rad14 strain growth inhibition; at 11.0 µM; stronger effect = higher value
# Method in brief: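 Growth inhibition vs vehicle controls; genetically altered yeast strain (DNA damage repair defect) treated with test compounds.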
row,Structure (SMILES),growth inhibition
1,Cc1cccc2c(C(O)CBr)cc(-c3ccc(Cl)cc3)nc12 (stereo not given),99% (active)
2,CN(C)C[C@H]1CC[C@@H](CN(C)C)C1=O,21% (inactive)
3,CC1=C(SCCO)C(=O)c2ccccc2C1=O,8% (inactive)
4,COC(=O)CCNc1c2ccccc2nc2cccc([N+](=O)[O-])c12,99% (active)
5,CC(/C=C/c1ccc2c(c1)OCO2)[N+](=O)[O-] (stereo not given),100% (active)
6,COC(=O)C1=C(C)NC(C)=C(C(=O)OCCCN2CCC(c3ccccc3)(c3ccccc3)CC2)C1c1cccc([N+](=O)[O-])c1 (stereo not given),99% (active)
7,CCOC(=O)c1cnc2c(C(F)(F)F)cccc2c1N=[N+]=[N-],3% (inactive)
8,O=[N+]([O-])c1cc2no[n+]([O-])c2cc1N1CCCCC1,99% (active)
9,COC(=O)c1ccc(NCC2=CC(=O)C=CC2=O)cc1O,98% (active)
10,CCCCCCCCNC(=O)C1=C(C)NC(C)=C(C(=O)NCCCCCCCC)C1,2% (inactive)
11,S=C(Nc1ccc(Cl)c(Cl)c1)SCc1ccc2c(c1)OCO2,100% (active)
12,O=S(=O)(CCCl)c1ccccc1Cl,45% (inactive)
13,Nc1ccccc1CC(O)C(=O)O (stereo not given),24% (inactive)
14,CN(C)c1ccc(Sc2ccc3nc(N)nc(N)c3c2)cc1,-9% (inactive)
15,CC(C)C1=CCC2C(=C1)CCC1C(C)(C(=O)O)CCCC21C (stereo not given) (tested in a mixture with another compound),19% (inactive)
16,Cc1ccc(S(=O)(=O)Oc2cc(Cl)c(Cl)cc2Cl)cc1,2% (inactive)
17,CSC(=S)Nc1cc(C)ccn1,42% (inactive)
18,CC(C)c1cc(C(C)C)c(O)c(C([O-])[O-])c1.CC(C)c1cc(C(C)C)c(O)c(C([O-])[O-])c1.CC(C)c1cc(C(C)C)c(O)c(C([OH2+])[OH2+])c1.CC(C)c1cc(C(C)C)c(O)c(C([OH2+])[OH2+])c1.[Cu+2].[Cu+2].[OH3+].[OH3+],29% (inactive)
19,Cc1cc(I)ccc1N,-1% (inactive)
20,CC(Br)C(=O)c1ccc2cc(Br)c3ccccc3c2c1 (stereo not given),0% (inactive)

row,Structure (SMILES),growth inhibition
1,O=C(Nc1ccccc1)OCCc1ccc(Cl)c(Cl)c1,15% (inactive)
2,O=Cc1cccc2ccc3ccccc3c12,9% (inactive)
3,O=[N+]([O-])CC(SCc1ccccc1)c1ccc2c(c1)OCO2 (stereo not given),71% (active)
4,CC1(Cl)CC(O)C2(CC1Br)C1(C)OC1C1OC1(Br)C2(C)C (stereo not given),-23% (inactive)
5,Cc1cc(O)cc(O)c1N=Nc1ccc([N+](=O)[O-])cc1,-14% (inactive)
6,CCCCCCCCCCCCCC[N+](C)(CC(=O)[O-])Cc1ccccc1 (stereo not given),100% (active)
7,CC1=NN(c2cccc(Cl)c2)C(=O)C1,-22% (inactive)
8,CC(=O)OCc1ccc(O)c(C=O)c1,2% (inactive)
9,Cc1ccc2ccc3cccc4ccc1c2c34,3% (inactive)
10,Cc1nc(-[n+]2nc(-c3ccncc3)nn2-c2ccccc2)sc1C,-7% (inactive)
11,C(CCSC1=NCCN1)CSC1=NCCN1 (tested in a mixture with another compound),99% (active)
12,CCCCCCCCCCC(=O)Cl,-8% (inactive)
13,COC1C=COC2(C)Oc3c(C)c(O)c4c(c3C2=O)/C(=N/C2CCC(O)OC2C)C=C(NC(=O)/C(C)=C\C(=O)C2CC2C(O)C(C)C(O)C(C)C(OC(C)=O)C1C)C4=O (stereo not given),-3% (inactive)
14,S=c1[nH]nc(Nc2ccc(Cl)cc2)s1,0% (inactive)
15,O=C1CSC(/C=C/c2ccccc2)N1c1ccc(-c2ccc(-n3c(-c4ccccc4)nc4ccccc4c3=O)cc2)cc1 (stereo not given),9% (inactive)
16,O=C1C=CC(=O)N1c1ccc2c(c1)Cc1cc(NC(=O)C(F)(F)F)ccc1-2,42% (inactive)
17,Brc1ccc(-c2cc3c(cc2C2SCCS2)OCO3)cc1,-30% (inactive)
18,Oc1ccc2ccccc2c1C(c1ccc(Cl)cc1)c1c(O)ccc2ccccc12,-60% (inactive)
19,C[CH2][Sn]([CH2]C)([O]C(=O)C(OC(C)=O)c1ccccc1)[O]C(=O)C(OC(C)=O)c1ccccc1 (stereo not given),2% (inactive)
20,Cc1ccc2ccc(O)cc2c1,-23% (inactive)

# Same assay, conditions: S. cerevisiae rad14 strain growth inhibition; at 33.0 µM; stronger effect = higher value
row,Structure (SMILES),growth inhibition
1,Cc1cccc2c(C(O)CBr)cc(-c3ccc(Cl)cc3)nc12 (stereo not given),97% (active)
2,CN(C)C[C@H]1CC[C@@H](CN(C)C)C1=O,30% (inactive)
3,CC1=C(SCCO)C(=O)c2ccccc2C1=O,17% (inactive)
4,COC(=O)CCNc1c2ccccc2nc2cccc([N+](=O)[O-])c12,99% (active)
5,CC(/C=C/c1ccc2c(c1)OCO2)[N+](=O)[O-] (stereo not given),99% (active)
6,COC(=O)C1=C(C)NC(C)=C(C(=O)OCCCN2CCC(c3ccccc3)(c3ccccc3)CC2)C1c1cccc([N+](=O)[O-])c1 (stereo not given),98% (active)
7,CCOC(=O)c1cnc2c(C(F)(F)F)cccc2c1N=[N+]=[N-],52% (inactive)
8,O=[N+]([O-])c1cc2no[n+]([O-])c2cc1N1CCCCC1,99% (active)
9,COC(=O)c1ccc(NCC2=CC(=O)C=CC2=O)cc1O,98% (active)
10,CCCCCCCCNC(=O)C1=C(C)NC(C)=C(C(=O)NCCCCCCCC)C1,4% (inactive)
11,S=C(Nc1ccc(Cl)c(Cl)c1)SCc1ccc2c(c1)OCO2,99% (active)
12,O=S(=O)(CCCl)c1ccccc1Cl,91% (active)
13,Nc1ccccc1CC(O)C(=O)O (stereo not given),91% (active)
14,CN(C)c1ccc(Sc2ccc3nc(N)nc(N)c3c2)cc1,-14% (inactive)
15,CC(C)C1=CCC2C(=C1)CCC1C(C)(C(=O)O)CCCC21C (stereo not given) (tested in a mixture with another compound),34% (inactive)
16,Cc1ccc(S(=O)(=O)Oc2cc(Cl)c(Cl)cc2Cl)cc1,-7% (inactive)
17,CSC(=S)Nc1cc(C)ccn1,24% (inactive)
18,CC(C)c1cc(C(C)C)c(O)c(C([O-])[O-])c1.CC(C)c1cc(C(C)C)c(O)c(C([O-])[O-])c1.CC(C)c1cc(C(C)C)c(O)c(C([OH2+])[OH2+])c1.CC(C)c1cc(C(C)C)c(O)c(C([OH2+])[OH2+])c1.[Cu+2].[Cu+2].[OH3+].[OH3+],64% (inactive)
19,Cc1cc(I)ccc1N,93% (active)
20,CC(Br)C(=O)c1ccc2cc(Br)c3ccccc3c2c1 (stereo not given),-5% (inactive)

row,Structure (SMILES),growth inhibition
1,O=C(Nc1ccccc1)OCCc1ccc(Cl)c(Cl)c1,31% (inactive)
2,O=Cc1cccc2ccc3ccccc3c12,71% (active)
3,O=[N+]([O-])CC(SCc1ccccc1)c1ccc2c(c1)OCO2 (stereo not given),97% (active)
4,CC1(Cl)CC(O)C2(CC1Br)C1(C)OC1C1OC1(Br)C2(C)C (stereo not given),61% (inactive)
5,Cc1cc(O)cc(O)c1N=Nc1ccc([N+](=O)[O-])cc1,38% (inactive)
6,CCCCCCCCCCCCCC[N+](C)(CC(=O)[O-])Cc1ccccc1 (stereo not given),99% (active)
7,CC1=NN(c2cccc(Cl)c2)C(=O)C1,3% (inactive)
8,CC(=O)OCc1ccc(O)c(C=O)c1,14% (inactive)
9,Cc1ccc2ccc3cccc4ccc1c2c34,14% (inactive)
10,Cc1nc(-[n+]2nc(-c3ccncc3)nn2-c2ccccc2)sc1C,8% (inactive)
11,C(CCSC1=NCCN1)CSC1=NCCN1 (tested in a mixture with another compound),99% (active)
12,CCCCCCCCCCC(=O)Cl,39% (inactive)
13,COC1C=COC2(C)Oc3c(C)c(O)c4c(c3C2=O)/C(=N/C2CCC(O)OC2C)C=C(NC(=O)/C(C)=C\C(=O)C2CC2C(O)C(C)C(O)C(C)C(OC(C)=O)C1C)C4=O (stereo not given),16% (inactive)
14,S=c1[nH]nc(Nc2ccc(Cl)cc2)s1,46% (inactive)
15,O=C1CSC(/C=C/c2ccccc2)N1c1ccc(-c2ccc(-n3c(-c4ccccc4)nc4ccccc4c3=O)cc2)cc1 (stereo not given),31% (inactive)
16,O=C1C=CC(=O)N1c1ccc2c(c1)Cc1cc(NC(=O)C(F)(F)F)ccc1-2,66% (inactive)
17,Brc1ccc(-c2cc3c(cc2C2SCCS2)OCO3)cc1,-7% (inactive)
18,Oc1ccc2ccccc2c1C(c1ccc(Cl)cc1)c1c(O)ccc2ccccc12,-7% (inactive)
19,C[CH2][Sn]([CH2]C)([O]C(=O)C(OC(C)=O)c1ccccc1)[O]C(=O)C(OC(C)=O)c1ccccc1 (stereo not given),14% (inactive)
20,Cc1ccc2ccc(O)cc2c1,-25% (inactive)
